Hits are enriched below; roughly 2.3% of the tested compounds scored in any of these assays.
MEKK2wt PB1 HTS = modulators of MEK5 binding to wildtype MEKK2, primary screen, biochemical, multiplex bead flow cytometry, Alexa488-MEK5 | Mitogen-activated protein kinase kinase kinase 2 (Homo sapiens), Q9Y2U5 | Alexa488-MEK5 binding to MEKK2 WT; actives lie on both sides | binding response (% of control), % at 10 µM | 290,000 tested, 1.1% active | AID 1531, 2009; in the data active = binding response below about 67% or above about 130%
MEKK2 mut-MEK5 = MEK5 binding signal on mutant MEKK2 PB1, primary screen, biochemical, multiplex bead flow cytometry, Alexa488-MEK5. percent response, % at 10 µM. 290,000 tested, 0.35% active. Alexa488-MEK5 binding to MEKK2 mutant. AID 1530, 2009; in the data active = percent response above about 24%, passing the limit was not always enough
MEKK3 PB1 HTS = modulators of MEKK3-MEK5 PB1 binding, primary screen, biochemical, wildtype MEKK3, multiplex bead flow cytometry, Alexa488-MEK5 | bead-based flow cytometry, Alexa488-MEK5 binding to MEKK3; actives lie on both sides; 0 = blocked by unlabeled MEK5, 100 = vehicle | binding response (% of control), % at 10 µM | 290,000 tested, 1.4% active | AID 1529, 2009;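 active = binding response more than 3 SD above or below the average of its plate-row segment, actives on both sides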;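 also: Alexa488 bead fluorescence after subtracting the streptavidin-only scavenger bead signal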
Target sequence (Q99759 whole entry, looked up): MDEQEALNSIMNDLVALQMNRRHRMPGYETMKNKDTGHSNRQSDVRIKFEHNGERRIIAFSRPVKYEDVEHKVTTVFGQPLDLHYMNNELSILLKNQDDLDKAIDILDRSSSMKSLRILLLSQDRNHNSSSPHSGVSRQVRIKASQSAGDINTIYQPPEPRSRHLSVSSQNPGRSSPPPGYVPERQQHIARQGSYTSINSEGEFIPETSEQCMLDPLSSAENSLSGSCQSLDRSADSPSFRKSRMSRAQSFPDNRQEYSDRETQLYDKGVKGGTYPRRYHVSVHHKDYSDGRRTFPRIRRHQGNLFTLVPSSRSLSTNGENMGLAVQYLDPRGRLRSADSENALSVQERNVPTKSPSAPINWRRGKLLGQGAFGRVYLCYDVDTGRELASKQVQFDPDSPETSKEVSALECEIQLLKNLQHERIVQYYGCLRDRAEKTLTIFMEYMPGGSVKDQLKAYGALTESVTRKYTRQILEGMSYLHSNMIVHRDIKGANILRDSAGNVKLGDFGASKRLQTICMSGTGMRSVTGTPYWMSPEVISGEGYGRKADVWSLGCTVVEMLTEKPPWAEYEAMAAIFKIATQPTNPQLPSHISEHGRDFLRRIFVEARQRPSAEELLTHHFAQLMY
UBC13 polyUb = UBC13 polyubiquitin chain formation inhibitors, primary screen, biochemical, TR-FRET, uHTS | AID 485273, 2010 | inhibition, % at 20 µM | Ubiquitin-conjugating enzyme E2 N (Homo sapiens), P61088 | 330,000 tested, 0.47% active; in the data active = inhibition above about 45%, passing the limit was not always enough
MEKK2wt confirm = modulators of MEK5 binding to wildtype MEKK2, confirmation, biochemical, single concentration, multiplex bead flow cytometry; Alexa488-MEK5 binding to MEKK2 WT; actives lie on both sides; AID 1892, 2009; 5,900 tested, 2.4% active; shares compounds with MEKK3 PB1 HTS; binding response (% of control), % at 10 µM; in the data active = binding response below about 16% or above about 210%; inactive = in between
MEKK2mut-MEK5 = mutant MEKK2 PB1-MEK5 binding signal retest – biochemical, single concentration, multiplex bead flow cytometry, confirmation; 5,900 tested, 2% active; percent response, % at 10 µM; AID 1893, 2009; Alexa488-MEK5 binding to MEKK2 mutant; shares compounds with MEKK3 PB1 HTS; in the data active = percent response mostly above about 71%, no sharp cut-off; inactive = mostly below about 38%;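 also: higher means compound restores mutant binding toward wildtype level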
MEKK3-MEK5 inh = MEKK3 wild-type PB1 binding to MEK5, inhibitors, confirmation, biochemical, bead multiplex flow cytometry, single concentration, wildtype; shares compounds with MEKK3 PB1 HTS; binding response (% of control), % at 10 µM; Alexa488-MEK5 binding to MEKK3; stronger effect = lower value; 5,900 tested, 1.8% active;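 active = binding response below 72% of control, or above a set upper limit, though filed actives all read lower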;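 also: 100% = DMSO only wells and 0% = binding blocked by excess unlabeled MEK5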
Active calls of the source: *; [ ] = another dose, or the depositor's remark.

What do the screens show for `CSc1nc(N)c(C(=O)NC2CCCCC2)s1`?
MEKK2wt PB1 HTS: 98; MEKK2 mut-MEK5: 5; MEKK3 PB1 HTS: 104; UBC13 polyUb: 0

Results for O=Nc1[nH]c(=O)c(/C=C(\O)c2ccccc2)nc1NO ?
MEKK2wt PB1 HTS: 114; MEKK2 mut-MEK5: 17; MEKK3 PB1 HTS: 112; UBC13 polyUb: -4

What do the screens show for `CC1c2ccccc2N(NC(=O)Cc2ccccc2)C1C` (centres undefined)?
MEKK2wt PB1 HTS: 131; MEKK2 mut-MEK5: 28; MEKK3 PB1 HTS: 135*; UBC13 polyUb: 3; MEKK2wt confirm: 101; MEKK2mut-MEK5: 1; MEKK3-MEK5 inh: 102

Results for O=C(NC(c1ccccc1)c1ccccc1)c1ccc(Br)o1 ?
MEKK2wt PB1 HTS: 108; MEKK2 mut-MEK5: 3; MEKK3 PB1 HTS: 105; UBC13 polyUb: 6

How did O=C(CCCc1nc2ccccc2s1)NNC(=O)CCN1CCN(Cc2ccccc2)CC1 do in these assays?
MEKK2wt PB1 HTS: 101; MEKK2 mut-MEK5: 0; MEKK3 PB1 HTS: 103; UBC13 polyUb: 7

Results for Cc1ccc(NC(=O)c2cc3c(s2)CCCC3)cc1S(=O)(=O)Nc1ccccc1Cl ?
MEKK2wt PB1 HTS: 111; MEKK2 mut-MEK5: 1; MEKK3 PB1 HTS: 133*; UBC13 polyUb: 5; MEKK2wt confirm: 95; MEKK2mut-MEK5: -5; MEKK3-MEK5 inh: 102

Results for CCn1cc(Br)c(C(=O)NCc2ccco2)n1 ?
MEKK2wt PB1 HTS: 65; MEKK2 mut-MEK5: -25; MEKK3 PB1 HTS: 43*[inhibitor]; UBC13 polyUb: -9; MEKK2wt confirm: 101; MEKK2mut-MEK5: -3; MEKK3-MEK5 inh: 101

What do the screens show for `COc1ccc(/C(C)=N/NC2=NCCN2)cc1Cl`?
MEKK2wt PB1 HTS: 116; MEKK2 mut-MEK5: 7; MEKK3 PB1 HTS: 102; UBC13 polyUb: 14

Results for Cc1nnc(NC(=O)c2c(-c3ccccc3)noc2C)s1 ?
MEKK2wt PB1 HTS: 101; MEKK2 mut-MEK5: 0; MEKK3 PB1 HTS: 97; UBC13 polyUb: 0

Results for CC(/C=C/c1ccco1)=N\NC(=O)C(O)c1ccccc1 (centres undefined) ?
MEKK2wt PB1 HTS: 110; MEKK2 mut-MEK5: 0; MEKK3 PB1 HTS: 133*; UBC13 polyUb: -3; MEKK2wt confirm: 104; MEKK2mut-MEK5: 11; MEKK3-MEK5 inh: 99

What do the screens show for `CCOC(=O)CSc1c(-c2ccc(Cl)cc2)[nH]c2ccccc12`?
MEKK2wt PB1 HTS: 109; MEKK2 mut-MEK5: 8; MEKK3 PB1 HTS: 155*; UBC13 polyUb: -5; MEKK2wt confirm: 103; MEKK2mut-MEK5: -4; MEKK3-MEK5 inh: 97

Results for CSc1nc(Cl)cc(N(CCO)CCO)n1 ?
MEKK2wt PB1 HTS: 105; MEKK2 mut-MEK5: 25*; MEKK3 PB1 HTS: 103; UBC13 polyUb: 5; MEKK2wt confirm: 96; MEKK2mut-MEK5: 0; MEKK3-MEK5 inh: 101

Results for COc1cc(C2CC(=O)Oc3c(C(CCN4CCOCC4)c4ccc(N(C)C)cc4)c(OC)cc(OC)c32)cc(OC)c1OC (centres undefined) ?
MEKK2wt PB1 HTS: 106; MEKK2 mut-MEK5: 4; MEKK3 PB1 HTS: 104; UBC13 polyUb: 15

How did COc1ccc(S(=O)(=O)N2CCC(n3cnc4ccccc43)CC2)cc1 do in these assays?
MEKK2wt PB1 HTS: 105; MEKK2 mut-MEK5: 4; MEKK3 PB1 HTS: 103; UBC13 polyUb: 0

How did CCN(CC)S(=O)(=O)c1ccc(C)c(NC(=S)NNC(=O)C2CC2)c1 do in these assays?
MEKK2wt PB1 HTS: 100; MEKK2 mut-MEK5: -1; MEKK3 PB1 HTS: 100; UBC13 polyUb: 0

How did O=C(/C=C/c1ccccc1)NC(=S)Nc1ccccc1 do in these assays?
MEKK2wt PB1 HTS: 120; MEKK2 mut-MEK5: 14; MEKK3 PB1 HTS: 122*; UBC13 polyUb: -1; MEKK2wt confirm: 112; MEKK2mut-MEK5: 7; MEKK3-MEK5 inh: 107

What do the screens show for `O=C1CCCC(O)=C1N=Nc1ccc2c(c1)OCO2`?
MEKK2wt PB1 HTS: 108; MEKK2 mut-MEK5: 1; MEKK3 PB1 HTS: 146*; UBC13 polyUb: -181; MEKK2wt confirm: 103; MEKK2mut-MEK5: 1; MEKK3-MEK5 inh: 100

Results for CCOc1ccc(C2N(c3cc(C)on3)C(=O)C3CCCN32)cc1OC (centres undefined) ?
MEKK2wt PB1 HTS: -2.0*[inhibitor]; MEKK2 mut-MEK5: -17; MEKK3 PB1 HTS: -1.0*[inhibitor]; UBC13 polyUb: 7; MEKK2wt confirm: 108; MEKK2mut-MEK5: 6; MEKK3-MEK5 inh: 104

Results for COc1ccc(N=C2S/C(=C\c3ccc(OCC(=O)O)cc3)C(=O)N2CCc2c[nH]c3ccccc23)cc1 ?
MEKK2wt PB1 HTS: 65; MEKK2 mut-MEK5: -16; MEKK3 PB1 HTS: 79; UBC13 polyUb: -72

What do the screens show for `C#CCOCCOCCOCCNc1nc(N2CCN(C(=O)[C@H](CC(N)=O)n3cc([C@@H](N)CC(N)=O)nn3)CC2)nc(N2CCN(C(=O)[C@H](CC(N)=O)n3cc([C@@H](N)CC(N)=O)nn3)CC2)n1`?
UBC13 polyUb: 9

Results for O=C(Cc1ccc([N+](=O)[O-])cc1)Nc1nnc(C2CC2)s1 ?
MEKK2wt PB1 HTS: 107; MEKK2 mut-MEK5: 1; MEKK3 PB1 HTS: 171*; UBC13 polyUb: -20; MEKK2wt confirm: 104; MEKK2mut-MEK5: -1; MEKK3-MEK5 inh: 101

What do the screens show for `Fc1ccccc1-c1csc(=Nc2cccnc2)n1CCCn1ccnc1`?
MEKK2wt PB1 HTS: 102; MEKK2 mut-MEK5: 3; MEKK3 PB1 HTS: 137*; UBC13 polyUb: -16; MEKK2wt confirm: 114; MEKK2mut-MEK5: 19; MEKK3-MEK5 inh: 104

What do the screens show for `NC(=O)c1ccc(NC(=O)COC(=O)C2(c3ccccc3F)CCCC2)cc1`?
MEKK2wt PB1 HTS: 88; MEKK2 mut-MEK5: -2; MEKK3 PB1 HTS: 73*[inhibitor]; UBC13 polyUb: -5; MEKK2wt confirm: 100; MEKK2mut-MEK5: 1; MEKK3-MEK5 inh: 103

Results for Cc1ccc(OCC(=O)NC(=S)Nc2cccc(NC(=O)c3ccccc3)c2)cc1 ?
MEKK2wt PB1 HTS: 93; MEKK2 mut-MEK5: -2; MEKK3 PB1 HTS: 94; UBC13 polyUb: 9

What do the screens show for `O=c1[nH]c(-c2ccccc2)c(-c2ccccc2)nc1[N+](=O)[O-]`?
MEKK2wt PB1 HTS: 101; MEKK2 mut-MEK5: 0; MEKK3 PB1 HTS: 102; UBC13 polyUb: 3

From PubChem BioAssay
